Records with an inconclusive call do not appear. The source made the active and inactive calls. Calls come from the whole dose curve; as a rule, active = well fitted curve in the direction sought with a large enough effect; inconclusive = small, poorly fitted or top-dose-only effect, or another doubt; inactive = no such curve, though single readings can be large; an effect the other way counts as inactive or inconclusive.
Potency is the fitted concentration of half-maximal effect.

The nature of the first assay: BET inhibitor-based combinations targeting novel dependencies in MECOM-rearranged (r) AML: HNT-34 cell line (AID 2202234).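 For viability (% of control): plate controls were vehicle wells for no effect and cell-free wells for full effect.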 Note: nearly all actives have a fitted effect of over 35% in size. To be noted: HNT-34 AML viability, CellTiter-Glo luminescence, 48 h; series mostly up to 46 µM; viability (% of control): at the top concentration. In a few lines: (§1)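 Seeding density was 500 cells/well, and drug exposure lasted 48 hr under standard culture conditions. Read-out used CellTiter-Glo reagent with a 15 min room-temperature incubation before luminescence measurement; AUC and Z-AUC summarize the normalized responses.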
(Cellular ATP, detected with luciferase, serves as a proxy for viable cell number.)
With `C=CC(=O)Nc1cccc(Nc2nc(Nc3ccc(N4CCN(C(C)=O)CC4)cc3OC)ncc2C(F)(F)F)c1`, the Potency is 4.17 µM (active).
For the molecule `COc1ccc2[nH]c(S(=O)Cc3ncc(C)c(OC)c3C)nc2c1` (stereo not drawn), the “viability (% of control)” value was 75% (inactive).
With `CC(/C=C/C(=O)NO)=C\[C@@H](C)C(=O)c1ccc(N(C)C)cc1`, the Potency is 0.934 µM (active).
Regarding `O=C(c1ccc(/C=C/c2n[nH]c3ccccc23)cc1)N1CCNCC1`, the Potency is 3.72 µM (active).
Take `Cn1cc(-c2cnn3c(N)c(Br)c(C4CCCNC4)nc23)cn1` (stereo not drawn): the Potency is 10.5 µM (active).
As to `C#Cc1cccc(Nc2ncnc3cc(OCCOC)c(OCCOC)cc23)c1`, the Potency was 5.25 µM (active).
Regarding `CCn1c(=O)c(-c2ccc(Cl)cc2Cl)cc2cnc(Nc3ccc(N4CCNCC4)c(F)c3)nc21`, the Potency was 0.105 µM (active).

The next assay is described as follows: BET inhibitor-based combinations targeting novel dependencies in MECOM-rearranged (r) AML: UCSD-AML1 cell line (AID 2202235).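 For viability (% of control): plate controls were DMSO vehicle wells for no effect and blank wells for full effect.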 Note: nearly all actives have a fitted effect of over 40% in size. To be noted: UCSD-AML1 AML cells viability, CellTiter-Glo, 48 h; series mostly up to 46 µM; viability (% of control): at the top concentration. In a few lines: as §1
`Cc1cccc(-c2[nH]ncc2-c2ccc(F)c(-c3cnn(CCO)c3)c2)n1`: the “viability (% of control)” value is 85.4% (inactive).
Regarding `C=CC(=O)Nc1cccc(Nc2nc(Nc3ccc(N4CCN(C(C)=O)CC4)cc3OC)ncc2C(F)(F)F)c1`, the Potency is 5.9 µM (active).
On to `COc1ccc2[nH]c(S(=O)Cc3ncc(C)c(OC)c3C)nc2c1` (stereo not drawn), for which the “viability (% of control)” value was 95.5% (inactive).
In the case of `CC(/C=C/C(=O)NO)=C\[C@@H](C)C(=O)c1ccc(N(C)C)cc1`, the Potency was 1.05 µM (active).
The same measure, in the same setting: the same measure for `O=C(c1ccc(/C=C/c2n[nH]c3ccccc23)cc1)N1CCNCC1`: 3.32 µM (active).
As to `Cn1cc(-c2cnn3c(N)c(Br)c(C4CCCNC4)nc23)cn1` (stereo not drawn), the Potency is 5.25 µM (active).
Consider `[2H]C([2H])(Nc1nc(-c2ccccc2C([2H])(C([2H])([2H])[2H])C([2H])([2H])[2H])ncc1C)c1ccc(-n2ccnn2)cc1`, for which the “viability (% of control)” value was 85.6% (inactive).
As to `Cc1c(NC(=O)OCC2COCCN2)cn2ncnc(Nc3ccc4c(cnn4Cc4cccc(F)c4)c3)c12` (stereo not drawn), the “viability (% of control)” value was 109% (inactive).
As to `CCn1c(=O)c(-c2ccc(Cl)cc2Cl)cc2cnc(Nc3ccc(N4CCNCC4)c(F)c3)nc21`, the Potency was 0.525 µM (active).
On to `CC(C)NC(=O)COc1cccc(-c2nc(Nc3ccc4[nH]ncc4c3)c3ccccc3n2)c1`, for which the “viability (% of control)” value was 85.4% (inactive).
In the case of `Cc1c[nH]c2ncnc(N3CCC(CN)(C(=O)Nc4cccc(OC(=O)N(C)C)c4)CC3)c12`, the “viability (% of control)” value is 107% (inactive).

Another assay can be described thus: BET inhibitor-based combinations targeting novel dependencies in MECOM-rearranged (r) AML: AML-191 cell line (AID 2202236; note: nearly all actives have a fitted effect of over 35% in size;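 for viability (% of control): plate controls were vehicle wells for no effect and wells without cells for full effect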). To be noted: AML-191 viability, CellTiter-Glo luminescence, 48 h; series mostly up to 46 µM; viability (% of control): at the top concentration. In a few lines:
(§2)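 Readout: CellTiter-Glo luminescence. Exposure: 48 h, 11 concentrations, 500 cells/well. Metric: AUC and within-line Z-AUC after DMSO/empty-well normalization.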
Consider `C=CC(=O)Nc1cccc(Nc2nc(Nc3ccc(N4CCN(C(C)=O)CC4)cc3OC)ncc2C(F)(F)F)c1`, for which the Potency was 9.34 µM (active).
On to `COc1ccc2[nH]c(S(=O)Cc3ncc(C)c(OC)c3C)nc2c1` (stereo not drawn), for which the “viability (% of control)” value is 101% (inactive).
As to `CC(/C=C/C(=O)NO)=C\[C@@H](C)C(=O)c1ccc(N(C)C)cc1`, the Potency was 1.18 µM (active).
`O=C(c1ccc(/C=C/c2n[nH]c3ccccc23)cc1)N1CCNCC1`: the Potency was 2.95 µM (active).
In the case of `Cc1c(NC(=O)OCC2COCCN2)cn2ncnc(Nc3ccc4c(cnn4Cc4cccc(F)c4)c3)c12` (stereo not drawn), the Potency was 23.5 µM (active).

Another assay is described as follows: BET inhibitor-based combinations targeting novel dependencies in MECOM-rearranged (r) AML: AML-194 cell line (AID 2202237; note: nearly all actives have a fitted effect of over 40% in size;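 for viability (% of control): plate controls were vehicle wells for no effect and wells without cells for full effect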). To be noted: AML-194 (MECOM-r AML) viability, CellTiter-Glo, 48 h; series mostly up to 46 µM; viability (% of control): at the top concentration. The method in brief: as §2
On to `Cc1cccc(-c2[nH]ncc2-c2ccc(F)c(-c3cnn(CCO)c3)c2)n1`, for which the “viability (% of control)” value was 106% (inactive).
Turning to `C=CC(=O)Nc1cccc(Nc2nc(Nc3ccc(N4CCN(C(C)=O)CC4)cc3OC)ncc2C(F)(F)F)c1`, the Potency was 18.6 µM (active).
Take `COc1ccc2[nH]c(S(=O)Cc3ncc(C)c(OC)c3C)nc2c1` (stereo not drawn): the “viability (% of control)” value was 98.2% (inactive).
For `CC(/C=C/C(=O)NO)=C\[C@@H](C)C(=O)c1ccc(N(C)C)cc1`, the Potency is 1.18 µM (active).
As to `[2H]C([2H])(Nc1nc(-c2ccccc2C([2H])(C([2H])([2H])[2H])C([2H])([2H])[2H])ncc1C)c1ccc(-n2ccnn2)cc1`, the “viability (% of control)” value was 81.5% (inactive).

Source of the values: PubChem BioAssay (NCATS).
